Experimental data as given in PubChem BioAssay (NCATS).
Unmarked numbers belong to inactive results. Records with an inconclusive call do not appear. Where a call stands in place of a potency, no number is given. Activity calls are given as the source filed them. Calls follow the shape of the dose curve; as a rule, active = well fitted curve in the direction sought with a large enough effect; inconclusive = small, poorly fitted or top-dose-only effect, or another doubt; inactive = no such curve, though single readings can be large; an effect the other way counts as inactive or inconclusive.

Columns and labels:
[1] = qHTS for inhibitors of adenylyl cyclases using a fission yeast platform: a pilot screen against the NCATS LOPAC library (AID 1347410)
Method in brief: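 Inhibition of GNAS-stimulated AC9 activity in S. pombe was inferred from derepression of a PKA-repressed fbp1-GFP reporter, measured as cytometric fluorescence after 18 h at 30C with compounds at up to 57 µM.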

[2] = Validation qHTS assay for inhibitors of Activation Induced Cytidine Deaminase (AID): UDG Counterscreen signal (AID 1347427); also: potency is read from the fitted curve at half-maximal effect
Method in brief: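 Counterscreen read of UDG activity (2 U/mL, 4/3x) in the FRET deamination format with AID (1 uM, 4/3x), DJC20/DJC23 substrates (250 nM, 4x), 4 h at room temperature. NaOH stop, fluorescence at 560 ex/665 em.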

[3] = molecular target: Single-stranded DNA cytosine deaminase (Homo sapiens) (UniProt Q9GZX7); assay: Validation qHTS assay for inhibitors of Activation Induced Cytidine Deaminase (AID): AID signal (AID 1347429); also: potency is read from the fitted curve at half-maximal effect
Sequence of Single-stranded DNA cytosine deaminase (Homo sapiens) (Q9GZX7 whole entry, looked up): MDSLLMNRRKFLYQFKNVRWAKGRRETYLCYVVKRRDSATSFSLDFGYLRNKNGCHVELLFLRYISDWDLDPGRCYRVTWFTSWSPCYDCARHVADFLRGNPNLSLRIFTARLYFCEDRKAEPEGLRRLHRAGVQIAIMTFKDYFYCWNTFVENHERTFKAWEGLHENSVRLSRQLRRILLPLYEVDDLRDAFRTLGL
Method in brief: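 Fluorescence at 540 nm excitation and 590 nm emission reports ssDNA cytosine deamination by AID, with UDG in the same well. Compound-treated reactions ran 4 hr at room temperature with DJC20/DJC23 substrate, followed by 30 min NaOH treatment.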

[4] = Primary qHTS for inhibitors of La Crosse Virus (LACV) - induced cell death in SH-SY5Y cells (AID 1508616); also: potency is read from the fitted curve at half-maximal effect
Method in brief: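 Protection against LACV-induced cell death is scored in SH-SY5Y cells exposed to compounds and virus (0.01 MOI) for 6 days. Data normalized to virus-infected DMSO wells and virus-free DMSO wells.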

[5] = molecular target: Calcium and integrin-binding protein 1 (Homo sapiens) (UniProt Q99828); assay: Validation qHTS for Identification of Calcium Integrin Binding protein 1 (CIB1) Competitor (AID 1508618)
Sequence of Calcium and integrin-binding protein 1 (Homo sapiens) (Q99828 whole entry, looked up): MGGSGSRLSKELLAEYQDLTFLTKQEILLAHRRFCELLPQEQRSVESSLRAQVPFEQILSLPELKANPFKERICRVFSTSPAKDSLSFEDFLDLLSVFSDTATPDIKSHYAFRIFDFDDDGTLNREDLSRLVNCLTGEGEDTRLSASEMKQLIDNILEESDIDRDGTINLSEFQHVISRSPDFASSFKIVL
Method in brief: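 In this qHTS validation, the LOPAC set (up to 114 uM) was tested for blocking CIB1 binding to a fluorescein-tagged alphaIIb peptide, with FP detection at 480/540 nm.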

[6] = molecular target: Papain (Carica papaya) (UniProt P00784); assay: Primary qHTS assay for inhibitors of the protease papain (AID 1645873);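 also: papain turnover of Z-FR-AMC read as the AMC fluorescence gain over 10 min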; also: potency is read from the fitted curve at half-maximal effect
Sequence of Papain (Carica papaya) (P00784 whole entry, looked up): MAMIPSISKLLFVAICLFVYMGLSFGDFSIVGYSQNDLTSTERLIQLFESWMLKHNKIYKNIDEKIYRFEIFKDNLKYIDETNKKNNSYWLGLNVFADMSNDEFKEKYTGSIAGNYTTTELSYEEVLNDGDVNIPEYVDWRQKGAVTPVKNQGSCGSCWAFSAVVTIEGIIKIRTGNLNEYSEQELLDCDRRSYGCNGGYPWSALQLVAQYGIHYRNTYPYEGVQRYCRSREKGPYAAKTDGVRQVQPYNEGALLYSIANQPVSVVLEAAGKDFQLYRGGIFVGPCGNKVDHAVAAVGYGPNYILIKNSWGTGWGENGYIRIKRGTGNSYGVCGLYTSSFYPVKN

[7] = Primary qHTS for small molecule stabilizers of the endoplasmic reticulum resident proteome: Secreted ER Calcium Modulated Protein (SERCaMP) assay (AID 1508630)
Method in brief: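 GLuc-SERCaMP-expressing SH-SY5Y cells, pretreated 16 h with compound, are challenged with thapsigargin to empty ER calcium stores; after 4 h, coelenterazine is added directly to the medium and luminescence is imaged.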

[8] = Cell Viability qHTS for small molecule stabilizers of the endoplasmic reticulum resident proteome (AID 1508629); conditions: cell viability counter-screen, 100 nM thapsigargin for final 4 h;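 also: human SH-SY5Y neuroblastoma cells carrying the GLuc-SERCaMP reporter; compound exposure about 46 h in total before the viability read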
[9] = Primary qHTS for inhibitors of nuclear receptor binding SET domain protein 2 (NSD2) in an isogenic RCH-ACV NSD2 p.E1099K mutant (9B) (AID 1645876); also: nearly all actives have a fitted effect of over 70% in size

Row | SMILES | outcome [1] | Potency [2] | Potency [3] | Potency [4] | outcome [5] | Potency [6] | Potency [7] | max response [8] [%] | Potency [9]
1 | O=C(c1ccc(OCCCc2cnc[nH]2)cc1)C1CC1 | inactive | inactive | inactive | inactive | inactive | inactive | – | – | –
2 | COc1cc(C(O)CO)ccc1OS(=O)(=O)O (stereo unspecified) | inactive | inactive | inactive | inactive | inactive | inactive | inactive | – | –
3 | NC[C@H]1O[C@@H](n2cnc3c(N)ncnc32)[C@H](O)[C@@H]1O | inactive | inactive | inactive | inactive | inactive | inactive | inactive | – | –
4 | CCCCCCCCCCCCCCCCCC(=O)OC(CC(=O)O)C[N+](C)(C)C (stereo unspecified) | inactive | inactive | inactive | inactive | inactive | inactive | inactive | – | –
5 | CC(=O)N[C@H](C(=O)O)C(C)(C)SN=O | inactive | inactive | inactive | inactive | inactive | inactive | inactive | – | –
6 | Nc1nc(Nc2ccccc2)nc2c1ncn2[C@@H]1O[C@H](CO)[C@@H](O)[C@H]1O | inactive | inactive | inactive | inactive | inactive | inactive | – | – | –
7 | C[C@@H](CN1CCC(Cc2ccccc2)CC1)[C@@H](O)c1ccc(O)cc1 | inactive | inactive | inactive | inactive | inactive | inactive | – | – | –
8 | COc1cccc(OC)c1OCCNCC1COc2ccccc2O1 (stereo unspecified) | inactive | inactive | inactive | inactive | inactive | inactive | inactive | – | –
9 | Cc1cc(NC2CCCCC2)nc(-n2nc(C)cc2C)n1 | inactive | inactive | inactive | inactive | inactive | inactive | inactive | – | –
10 | CN(C)C(N)=NCCC[C@H](N)C(=O)O | inactive | inactive | inactive | inactive | inactive | inactive | – | – | –
11 | CN1CCc2cc(NC(=O)Nc3cccnc3)ccc21 | inactive | inactive | inactive | inactive | inactive | inactive | inactive | – | –
12 | Oc1ccc(C2CNCc3sccc32)cc1O (stereo unspecified) | inactive | inactive | inactive | inactive | inactive | inactive | inactive | – | –
13 | CCCCCCCCc1ccc(-c2ccc(C(=O)O)cc2)cc1 | inactive | inactive | inactive | inactive | inactive | inactive | inactive | – | –
14 | OCC1O[C@H](O)C(Cl)C(O)C1O (stereo partly specified) | inactive | inactive | inactive | inactive | inactive | inactive | inactive | – | –
15 | OC[C@H]1O[C@@H](n2cnc3c(NC4CCCC4)ncnc32)[C@H](O)[C@@H]1O | inactive | inactive | inactive | inactive | inactive | inactive | inactive | – | –
16 | O=C(O)c1cc(=O)c2c(Cl)cc(Cl)cc2[nH]1 | inactive | inactive | inactive | inactive | inactive | inactive | inactive | – | –
17 | O=C(O)c1cc([N+](=O)[O-])ccc1NCCCc1ccccc1 | inactive | inactive | inactive | inactive | inactive | inactive | inactive | – | –
18 | NCCCS(=O)(=O)O | inactive | inactive | inactive | inactive | inactive | inactive | inactive | – | –
19 | O=C(O)CC1CCCc2ccccc2C1O (stereo unspecified) | inactive | inactive | inactive | inactive | inactive | inactive | – | – | –
20 | Fc1cccc(/C=N/N=C/c2cccc(F)c2)c1 | inactive | inactive | inactive | inactive | inactive | inactive | inactive | – | –
21 | O=C(O)CC[C@@H](C(=O)O)N1C(=O)c2ccccc2C1=O | inactive | inactive | inactive | inactive | inactive | inactive | – | – | –
22 | NC[C@@H]1O[C@H](C23CC4CC(CC(C4)C2)C3)Cc2c1ccc(O)c2O | inactive | inactive | inactive | inactive | inactive | inactive | inactive | – | –
23 | Clc1ccc(N2CCN(Cc3c[nH]c4ncccc34)CC2)cc1 | inactive | inactive | inactive | inactive | inactive | inactive | – | – | –
24 | COc1ccc(NC(=O)/C=C/c2ccc(Cl)cc2)cc1 | inactive | inactive | inactive | inactive | inactive | inactive | – | – | –
25 | COc1cc2c(CCNC(C)=O)c[nH]c2cc1Cl | inactive | inactive | inactive | inactive | inactive | inactive | inactive | – | –

Row | SMILES | outcome [1] | Potency [2] | Potency [3] | Potency [4] | outcome [5] | Potency [6] | Potency [7] | max response [8] [%] | Potency [9]
26 | CSc1nc(N)c2ncn([C@@H]3O[C@H](COP(=O)(O)OP(=O)(O)OP(=O)(O)O)[C@@H](O)[C@H]3O)c2n1 | inactive | inactive | inactive | inactive | inactive | inactive | inactive | – | –
27 | Oc1cc2c(cc1O)CN(C(=S)NCCc1ccc(Cl)cc1)CCC2 | inactive | inactive | inactive | 2.24 µM (active) | inactive | inactive | – | – | –
28 | Clc1ccc(N2CCN(Cc3cc4ccccn4n3)CC2)cc1 | inactive | inactive | inactive | inactive | inactive | inactive | inactive | – | –
29 | C=CC(C)=C[C@@]1(C)SC(=O)C(C)=C1O | inactive | inactive | inactive | inactive | inactive | inactive | – | – | –
30 | O=C(/C=C/c1ccc(O)c(O)c1)OCCc1ccccc1 | inactive | inactive | inactive | 0.631 µM (active) | inactive | inactive | – | – | –
31 | O=C(Nc1cccc(C(=O)Nc2ccc(S(=O)(=O)O)c3cc(S(=O)(=O)O)cc(S(=O)(=O)O)c23)c1)Nc1cccc(C(=O)Nc2ccc(S(=O)(=O)O)c3cc(S(=O)(=O)O)cc(S(=O)(=O)O)c23)c1 | inactive | inactive | inactive | inactive | – | 3.16 µM (active) | inactive | – | –
32 | CC(C)CC(NP(=O)(O)O[C@@H]1O[C@@H](C)[C@H](O)[C@@H](O)[C@H]1O)C(=O)NC(Cc1c[nH]c2ccccc12)C(=O)O (stereo partly specified) | inactive | inactive | inactive | inactive | inactive | inactive | – | – | –
33 | OCC1O[C@H]([S-])[C@H](O)[C@@H](O)[C@@H]1O.[Au+] (stereo partly specified) | inactive | inactive | 12.6 µM (active) | inactive | – | – | inactive | – | –
34 | O=C(c1ccc(Cl)cc1)N1CCN(c2ccc([N+](=O)[O-])c3ncccc23)CC1 | inactive | inactive | inactive | – | inactive | inactive | – | 3.83 | –
35 | NC(=O)C1=CN(C2OC(COP(=O)(O)OP(=O)(O)OC[C@H]3O[C@@H](n4cnc5c(N)ncnc54)[C@H](OP(=O)(O)O)[C@@H]3O)C(O)C2O)C=CC1 (stereo partly specified) | inactive | inactive | inactive | inactive | inactive | inactive | – | – | –
36 | CN1CCc2ccccc2Cc2[nH]c3ccccc3c2CC1 | inactive | inactive | inactive | inactive | – | inactive | inactive | – | –
37 | COC(=O)c1c(C)[nH]c(C)c1C(=O)c1ccccc1Cc1ccccc1 | inactive | inactive | inactive | inactive | inactive | inactive | – | – | –
38 | O=C(CCCCCN1CCN(c2ccccc2-c2ccccc2)CC1)NC1CCCc2ccccc21 (stereo unspecified) | inactive | inactive | inactive | inactive | – | inactive | – | – | –
39 | Fc1ccc(C(OCCCc2cnc[nH]2)c2ccc(F)cc2)cc1 | inactive | inactive | inactive | – | inactive | – | inactive | -7.37 | –
40 | CC1OC1P(=O)(O)O (stereo unspecified) | inactive | inactive | inactive | inactive | inactive | inactive | – | – | –
41 | Cc1ccc(O)c(N=Nc2ccccc2)n1 | inactive | inactive | inactive | inactive | – | inactive | inactive | – | –
42 | O=c1[nH]c2cc([N+](=O)[O-])c([N+](=O)[O-])cc2[nH]c1=O | inactive | inactive | inactive | inactive | – | inactive | – | – | –
43 | Brc1c(Br)c(Br)c2n[nH]nc2c1Br | inactive | inactive | inactive | inactive | – | inactive | inactive | – | inactive
44 | CN(C)CCC(c1ccc(Cl)cc1)c1ccccn1 (stereo unspecified) | inactive | inactive | inactive | inactive | – | inactive | inactive | – | –
45 | O=C(O)CCCC[C@@H]1CCSS1 | inactive | inactive | inactive | inactive | – | inactive | inactive | – | –
46 | O=c1[nH]c2cc(C(F)(F)F)ccc2n1-c1cc(C(F)(F)F)ccc1O | inactive | inactive | inactive | inactive | – | inactive | inactive | – | –
47 | c1ccc(-c2ccccn2)nc1 | inactive | inactive | inactive | inactive | – | inactive | inactive | – | –
48 | NS(=O)(=O)C#Cc1ccccc1 | inactive | inactive | inactive | – | inactive | inactive | inactive | – | –
49 | NO | inactive | 56.2 µM (active) | inactive | inactive | – | inactive | – | – | –
50 | CN1[C@@H](CC(=O)c2ccccc2)CCC[C@H]1C[C@H](O)c1ccccc1 | inactive | inactive | inactive | inactive | inactive | inactive | – | – | –
